This is a sample that favours compounds with a hit; in the whole collection about 11% have one here.
ALDH1A1 block – blocks purified human ALDH1A1 activity | 220,000 compounds, 7.3% hits | P00352 | Potency, µM (highest dose often 75.3 µM), inactives show top-dose activity, negative = inhibition, hits mostly inhibitors | Purified ALDH1A1, NADH fluorescence, propionaldehyde substrate;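 further: potency means the concentration at half of the fitted maximal effect; plate controls were no enzyme wells and a reference inhibitor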
PNC inhibitor – perinucleolar compartment assembly inhibition | activity change (PNC), negative = inhibition, % at 10 µM | 140,000 compounds, 3.1% hits | AID 2417 | PC3M PTB-GFP, PNC prevalence imaging, 16 h; hits give low values;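 active means readout at or below -70, meaning at least 70% loss of cells showing the perinucleolar compartment, a nuclear body marking cancer cells; inconclusive means readout between -30 and a set limit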;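 further: plate controls were DMSO wells for no effect and camptothecin positive control wells for full effect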
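PC3M cells stably expressing PTB-GFP, 750–1000 cells/well, treated 16 h at 37 °C with compound (23 nl of library stock), in duplicate. After paraformaldehyde fixation and Hoechst stain, imaged at 20x; PNC prevalence scored by image analysis.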
IMPase Li cell – membrane-permeable IMPase blocker, potentiated with lithium | Potency, µM (titrated, usually from 59.4 µM), for inactives: at the top dose activity, negative = IMPase inhibition, hits mostly inhibitors | CHO-M1 cells, IP1 TR-FRET (IP-One), carbachol + lithium | 210,000 compounds, 0.35% hits; active means well fitted curve in the direction sought with a large enough effect; inconclusive means small, poorly fitted or top-dose-only effect, or another doubt; inactive means no such curve, though single readings can be large; an effect the other way counts as inactive or inconclusive;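 further: IP1 builds up when IMPase is blocked and the TR-FRET signal falls; potency means the concentration at half of the fitted maximal effect; plate controls were basal vehicle for no effect and high inhibitor control for full effect; nearly all actives have a fitted effect of over 50% in size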
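Readout is a homogeneous TR-FRET IP1 immunoassay (Ex 320, Em 665 and 620), where raised cytosolic IP1 lowers signal. Cells were CHO-M1 treated 30 min at 37C with test compounds plus a little lithium; AC50 values came from Hill-equation fitting.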
12-hLO inh – 12-hLO (ALOX12) enzyme inhibition; Potency, µM (doses to about 57.1 µM), without a hit: top-dose activity change, negative = inhibition, usual class: inhibitors; 150,000 compounds, 0.12% hits; P18054; purified 12-hLO, xylenol orange hydroperoxide absorbance; active means well fitted curve in the direction sought with a large enough effect; inconclusive means small, poorly fitted or top-dose-only effect, or another doubt; inactive means no such curve, though single readings can be large; an effect the other way counts as inactive or inconclusive; further: potency means the concentration at half of the fitted maximal effect; nearly all actives have a fitted effect of over 55% in size
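Purified human 12hLO (150 nM), preincubated 15 min with compound, then 40 uM arachidonic acid for 30 min, room temperature, Hepes pH 7.0 with 0.01% Triton X-100. Hydroperoxide detected by ferrous iron/xylenol orange; 573/405 nm absorbance ratio gives reaction progress.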
IMPase cell inh – IMPase inhibition in cells; P97697; CHO-M1 cells, IP1 accumulation, HTRF TR-FRET ratio; inhibition (IP1 accumulation), % at 46.1 µM; 120,000 tested, under 10 active; active means well fitted curve in the direction sought with a large enough effect in the signal ratio, not every such curve was filed as active; inconclusive means small, poorly fitted or top-dose-only effect, or a change in a side signal; inactive means no such curve, though single readings can be large or run the other way; the % refers to the signal ratio;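 further: cells stimulated with carbachol in lithium chloride buffer; plate controls were DMSO basal wells for no effect and reference inhibitor wells for full effect; higher means more IMPase inhibition seen as more IP1 and lower FRET ratio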
Target sequence (P97697 whole entry, looked up): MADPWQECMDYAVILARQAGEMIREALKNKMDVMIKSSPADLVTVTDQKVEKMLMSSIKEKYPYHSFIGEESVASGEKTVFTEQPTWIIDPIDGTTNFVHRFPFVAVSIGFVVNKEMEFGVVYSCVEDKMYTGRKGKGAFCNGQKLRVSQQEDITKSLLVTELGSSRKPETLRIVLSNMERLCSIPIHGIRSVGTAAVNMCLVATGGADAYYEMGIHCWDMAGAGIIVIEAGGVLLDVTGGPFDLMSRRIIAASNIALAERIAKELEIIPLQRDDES
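CHO-M1 cells (CHO stably expressing M1 receptor), compound up to 46 uM final, stimulated with carbachol (50 uM as added) in buffer with 50mM LiCl, pH 7.4, 30 min at 37C. Cytosolic IP1 read by TR-FRET; AC50 from Hill fits.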
HPGD block – inhibitors of human 15-hydroxyprostaglandin dehydrogenase (HPGD); Potency, µM, for the others: top-dose activity change, negative = inhibition, usual class: inhibitors; P15428; purified HPGD, NADH fluorescence kinetic, PGE2 substrate; 150,000 compounds, 4.3% hits; further: potency means the concentration at half of the fitted maximal effect
Target sequence (P15428 whole entry, looked up): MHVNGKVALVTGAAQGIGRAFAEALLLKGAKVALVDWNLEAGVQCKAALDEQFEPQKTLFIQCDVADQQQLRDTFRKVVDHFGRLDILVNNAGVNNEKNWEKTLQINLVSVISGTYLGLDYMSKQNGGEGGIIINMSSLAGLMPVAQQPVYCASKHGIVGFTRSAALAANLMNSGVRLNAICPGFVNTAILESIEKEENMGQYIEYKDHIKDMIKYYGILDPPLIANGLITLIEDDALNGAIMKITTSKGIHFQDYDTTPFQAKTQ
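NADH formation kinetics: reaction with 30 uM PGE2 and 1 mM NAD+ (final), 20 nM enzyme, Tris-HCl pH 8 with Tween 20, after 15 min compound preincubation at room temperature. Fluorescence change, last versus first of five reads.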
* = called active by the depositor; ? = inconclusive; · = no result given; [ ] = another dose, or the depositor's remark. Unless noted, the call rests on the fitted dose curve; in most records, active means well fitted inhibition curve with a large enough effect (not every such curve was filed as active); inconclusive means small, poorly fitted or top-dose-only effect, or another doubt; inactive means no such curve, though single readings can be large or run the other way. Unless noted, on the % scale 0 is the no-effect control and ±100 the full control effect.

SMILES | ALDH1A1 block | PNC inhibitor | IMPase Li cell | 12-hLO inh | IMPase cell inh | HPGD block
COc1ccc(CNc2ncnc3ccc(-c4ccc5c(c4)OCO5)cc23)c(OC)c1 | ? | · | 16% | · | · | ·
O=c1cc(-c2cccc(F)c2)[nH]c2cc(Cl)ccc12 | 1%[120 µM] | · | ? | -1%[0.00818 µM] | · | -7%
COc1ccc(Oc2ncc3nc(-c4cccc(C#N)c4)c(=O)n(Cc4cccc(OC)c4)c3n2)cc1 | -6% | · | 4% | · | · | ·
CCOC(=O)CCCNC(=O)N1CCc2nc(-c3ccccc3)c3c(c2C1)CO[C@@H](C)C3 | 4%[13.5 µM] | · | 4% | 1%[11.4 µM] | · | -1%
N#Cc1ccc2c(c1)N(CCCN1CCC(O)CC1)c1ccccc1S2 | 1% | · | 28% | 4% | · | -3%
CCC(=O)N1CCN(c2ccc(Cl)cc2NC(=O)Cc2ccccc2)CC1 | 5µM* | 21 | 17%[38.3 µM] | -2% | -3 | -5%
CC1CCCC(C)N1C(=O)CSc1nnc(-c2c[nH]c3ccccc23)o1 (stereo not drawn) | 10µM* | -9 | -9%[38.3 µM] | 6% | -4 | -23%
CS(=O)(=O)Nc1ccc(C2=NN(C(=O)c3ccco3)C(c3ccccc3)C2)cc1 (stereo not drawn) | 16µM* | ? | -6% | 0% | · | -12%
C[C@H](NC[C@H](O)CP(=O)(O)Cc1ccccc1)c1ccc(Cl)c(Cl)c1 | 4% | · | 2% | -2% | 0 | -3%
c1ccc2c(c1)CC1(CCCC1)n1nnnc1-2 | 13µM* | -21 | · | -4% | 9 | ·
C=CCOC(=O)CCCCCCCC | -3% | · | 15% | 0% | · | -2%
Cc1cc(C)c(COCc2cc(/C=N/O)c(C)cc2C)cc1/C=N/O | 23% | -8 | 46%[38.3 µM] | -6% | 3 | 14µM*
COc1ccc(OCC(=O)Nc2ccc(-c3nc4cc(C)cc(C)c4o3)cc2)cc1 | · | · | · | · | -5 | ·
CN(C)c1ccc(/C=N/NC(=O)c2sccc2-n2cccc2)cc1 | 20µM* | · | -5% | · | · | ·
Cc1ccc(-c2nc(=S)c3c(n2Cc2ccco2)CCCC3)cc1 | 13µM* | -129* | ? | ? | 0 | -23%
Cc1ccc(S(=O)(=O)c2cnc(-c3ccccc3)nc2N2CCN(C)CC2)cc1 | 2.2µM* | · | 15% | · | · | ·
CCn1cc(C(=O)OC)c(=O)c2ccc(C)nc21 | 0% | · | -2% | · | · | ·
COc1cc(/C=C2\C(=O)N(c3ccc(S(N)(=O)=O)cc3)N=C2C)ccc1OC(=O)c1ccco1 | ? | · | 9% | · | · | ·
CCOc1c(OC)cccc1C1CC(=O)Nc2cc(OC)c(OC)cc21 (stereo not drawn) | 6% | 20 | 1% | -1% | -10 | -6%
COC(=O)c1sccc1NC(=O)c1cccnc1 | -5% | ? | -13%[38.3 µM] | 5% | -1 | 28µM*
CCC(C)(C)C1CCC(=NNC(=O)c2ccoc2C)CC1 (stereo not drawn) | 25µM* | 26 | 40%[38.3 µM] | 0% | 2 | -23%
CN(C)c1ncc([N+](=O)[O-])cc1C(F)(F)F | 14µM* | · | · | · | · | ·
CCOc1ccccc1N1C(=O)CC(Nc2ccc(N3CCOCC3)cc2)C1=O (stereo not drawn) | 7.9µM* | 12 | 22%[38.3 µM] | ? | 1 | -16%
COc1ccc(CC(=O)Nc2ccc(C(=O)Nc3ccccc3C(=O)O)cc2)cc1OC | 28µM* | ? | -17% | -2% | -8 | -16%
CC(=O)c1ccc(NC(=O)C2CC(=O)N(Cc3ccccc3)C2)cc1 (stereo not drawn) | 14µM* | -20 | 19%[38.3 µM] | -1% | 1 | -8%
SMILES | ALDH1A1 block | PNC inhibitor | IMPase Li cell | 12-hLO inh | IMPase cell inh | HPGD block
O=C1C2C3C=CC(C4CC34)C2C(=O)N1/N=C/c1ccc(-c2cccc([N+](=O)[O-])c2)o1 (stereo not drawn) | 14µM* | -16 | 21% | -2% | · | 13µM*
COc1ccc(C(CC(=O)N2CCCCC2)C(C)C)cc1 (stereo not drawn) | -3% | · | · | · | · | ·
O=C(Nc1ccc(Oc2cccnc2)nc1)c1ccc(C(F)(F)F)cc1 | 10% | · | · | · | · | ·
Cc1onc(-c2ccccc2)c1C(=O)NC(=S)NNC(=O)c1cccnc1 | ? | -13 | 3% | -1% | · | -6%
Cc1nnc(NC(=O)COc2ccccc2)s1 | 11% | 24 | 13%[38.3 µM] | -4% | -7 | 6%
c1nnc2c3c4c(sc3ncn12)CCCC4 | 22% | 3 | -4% | 0% | -5 | -2%
COc1cccc(-c2nc(S(=O)(=O)c3ccccc3)c(N3CCCCC3)o2)c1 | · | · | · | · | 3 | ·
O=C(CC(=O)c1ccccc1O)c1cccc(F)c1 | -12% | -28 | -4%[38.3 µM] | ? | 2 | 20µM*
CCc1nnc(NS(=O)(=O)c2ccc(N/C=C\C(=O)c3ccc(C)cc3)cc2)s1 | ? | -7 | -5%[38.3 µM] | -24% | 4 | 25µM*
CCCCc1ccc(NC(=O)CC(C)C)cc1 | 3% | · | 5% | · | · | ·
COc1ccc(-c2cc(=O)oc3cc(OC(=O)C4CCCCC4)ccc23)cc1 | -3% | ? | -5% | 2% | · | ?
CCn1c2ccc(C)cc2c2nnc(SCCN3CCOCC3)nc21 | 25µM* | · | 20% | · | · | ·
COc1ccc(-c2nnc(NC(=O)C(C)C)s2)c(OC)c1 | ? | 49 | 13µM* | 3% | ? | ?
O=C(NC1CCCCC1)C1Cc2ccccc2CN1S(=O)(=O)c1ccc(F)cc1 (stereo not drawn) | 5% | -100* | 12% | 5% | 16 | -17%
Cc1nn2c(CN(C(=O)CN3CCOCC3)c3ccccc3)nnc2c2ccccc12 | 18µM* | -21 | 6% | -1% | 1 | -3%
Cc1cccn2c(CNC3CCCc4ccccc43)c(C(=O)N3CCCCC3)nc12 (stereo not drawn) | 20µM* | · | 17% | · | · | ·
N#CC1=C(N)C(C#N)(C#N)C(c2cccnc2)C2CN(C(=O)OCc3ccccc3)CC=C12 (stereo not drawn) | ? | -7 | 19% | -10% | -7 | -18%
CCOc1ccc(NS(=O)(=O)c2ccc(C)c(C(=O)O)c2)cc1 | 9% | · | · | -2% | · | -3%
CC(=O)NCCNc1nc(-c2cccc(C#N)c2)nc2ccccc12 | -8% | · | 3% | · | · | ·
Cc1ccccc1C(=O)c1c[nH]c(C(=O)NCCc2ccccn2)c1 | 22µM* | · | 8% | · | · | ·
C#CCCCO/N=C1/C[C@@H](O)[C@@H](O)[C@@H]2[C@@H]3C(=O)N(Cc4ccccc4)C(=O)[C@H]3CC[C@@H]12 | 15%[13.5 µM] | · | · | · | · | ·
CCN(CC)CCCN1C(=O)C(O)=C(C(=O)c2ccc(C)o2)C1c1cccs1 (stereo not drawn) | ? | 5 | 8%[38.3 µM] | 0% | -5 | -4%
O=C(CSc1cccc2cccc(Cl)c12)NCc1cccs1 | -5% | ? | -2% | 0% | · | 10µM*
CN(C)c1ccc(/C=C/C(=O)c2cccc(Br)c2)cc1 | 7.1µM* | 42 | -18%[38.3 µM] | -4% | -4 | -29%
O=C(Nc1ccccc1)[C@@]12C[C@@H]1/C(=N/O)c1ccccc1O2 | -3% | · | 23% | -3% | 3 | -22%

Source: PubChem
